{
  "source": "PubChem BioAssay (Tox21)",
  "note": "Results filed as inconclusive are left out. A call without a number means that no potency is given here. Values without a mark were called inactive. Active and inactive are the calls of the source. Calls follow the shape of the dose curve; as a rule, active = well fitted cell-killing curve with a large enough effect in the repeat runs; inconclusive = weak or mixed curves, or effect the other way; inactive = flat fitted curve, though single readings scatter.",
  "data": [
    {"assay": "qHTS RealTime-Glo MT Cell Viability Assay in HEK293 cells - 8 hour (AID 1224887); also: top concentration of the series differs between compounds; nearly all actives have a fitted effect of over 50% in size", "settings": "RealTime-Glo luminescence; series mostly up to 76.8 µM", "text": "U.S. Tox21 Program National Center for Advancing Translational Sciences [NCATS] NIH Chemical Genomics Center [NCGC] U.S. Environmental Protection Agency [EPA] National Institutes of Environmental Health Sciences [NIEHS] National Toxicology Program [NTP] U.S. Food and Drug Administration [FDA] Tox21 Assay Overview: Measure of cell viability is critical in the cell-base assay. Analysis of cell viability is necessary for the characterization of cell responses to cytotoxic drugs and environmental stress. A RealTime-Glo MT Cell Viability Assay to monitor cell viability in real time of continues cell culture during 40 hours of compound treatment was used to screen Tox21 10K library compounds in Hek293 cells. The RealTime-Glo MT Cell Viability Assay is a nonlytic, homogeneous, bioluminescent method to measure cell viability in real time using a simple, plate-based method. The assay involves adding NanoLuc luciferase and a cell-permeant prosubstrate to cells in culture. Viable cells reduce the proprietary prosubstrate to generate a substrate for NanoLuc luciferase. This substrate diffuses from cells into the surrounding culture medium, where it is rapidly used by the NanoLuc Enzyme to produce a luminescent signal. The signal correlates with the number of viable cells, making the assay well suited for cytotoxicity studies.\nTox21 Assay Protocol Summary: The mixture of Hek293 cell suspension and reagents were dispensed at 600cells/6 ul/well in 1536-well tissue culture treated black solid bottom plates using a Multidrop dispenser. After the assay plates were incubated at a 37 C/5% CO2 incubator for 5 hours, 23 nL of compounds dissolved in DMSO, positive and negative controls was transferred to the assay plate by a pintool work station. The plates were incubated at 37 C for 40 hours. The luminescence intensity were measured at 0h, 8h, 16h, 24h, 32h and 40h time points using ViewLux plate reader during compound treatment.", "values": [
      {"smiles": "NS(=O)(=O)Cc1noc2ccccc12", "Potency": "inactive"},
      {"smiles": "CNCCO", "Potency": "inactive"},
      {"smiles": "CN1CC(=O)N/C1=N/C(=O)Nc1cccc(Cl)c1", "Potency": "inactive"},
      {"smiles": "Cc1nc2ccc(CN(C)c3ccc(C(=O)N[C@@H](CCC(=O)O)C(=O)O)s3)cc2c(=O)[nH]1", "Potency": "inactive"},
      {"smiles": "c1coc(CNc2ncnc3nc[nH]c23)c1", "Potency": "inactive"},
      {"smiles": "O=C(CO)[C@@H](O)[C@H](O)[C@H](O)CO", "Potency": "inactive"},
      {"smiles": "CC1=CCC(O)(C(C)C)CC1", "note": "(stereo not given)", "Potency": "inactive"},
      {"smiles": "CC1(C)[C@@H]2CC[C@@]1(C)[C@H](O)C2", "Potency": "inactive"},
      {"smiles": "CC12CCC(C(=O)C1=O)C2(C)C", "note": "(stereo not given)", "Potency": "inactive"},
      {"smiles": "CCC(C)(CCCC(C)C)OC(C)=O", "note": "(stereo not given)", "Potency": "inactive"},
      {"smiles": "CC(=O)NC(=O)c1ccccc1O", "Potency": "inactive"},
      {"smiles": "COc1cc(C(=O)NCc2ccc(OCCN(C)C)cc2)cc(OC)c1OC", "Potency": "inactive"},
      {"smiles": "Cc1ccc(C(=O)Nc2ccc(S(=O)(=O)O)c3cc(S(=O)(=O)O)cc(S(=O)(=O)O)c23)cc1NC(=O)c1cccc(NC(=O)Nc2cccc(C(=O)Nc3cc(C(=O)Nc4ccc(S(=O)(=O)O)c5cc(S(=O)(=O)O)cc(S(=O)(=O)O)c45)ccc3C)c2)c1", "Potency": "inactive"},
      {"smiles": "COc1cc(-c2ccc(=O)[nH]n2)ccc1OC(F)F", "Potency": "inactive"},
      {"smiles": "O=C(CO)[C@@H](O)[C@H](O)[C@@H](O)CO", "Potency": "inactive"},
      {"smiles": "C=CCOCC(O)CO", "note": "(stereo not given)", "Potency": "inactive"},
      {"smiles": "c1ccc(CCc2ccccc2)cc1", "Potency": "inactive"},
      {"smiles": "C[N+]1(C)CCCC(OC(=O)C(O)(c2ccccc2)c2ccccc2)C1", "note": "(stereo not given)", "Potency": "inactive"},
      {"smiles": "CCCCCCC1CCC(=O)O1", "note": "(stereo not given)", "Potency": "inactive"},
      {"smiles": "CCCCOC(=O)CCC(C)=O", "Potency": "inactive"},
      {"smiles": "CC(CC=O)CC(C)(C)C", "note": "(stereo not given)", "Potency": "inactive"},
      {"smiles": "C[C@H]1C[C@H]2[C@@H]3CCC4=CC(=O)C=C[C@]4(C)[C@H]3C(=O)C[C@]2(C)[C@@]1(O)C(=O)CO", "Potency": "inactive"},
      {"smiles": "CC(C)(N)C#N", "Potency": "inactive"},
      {"smiles": "C=C[Si](OC(C)=O)(OC(C)=O)OC(C)=O", "Potency": "inactive"},
      {"smiles": "COCCOC[C@H](CC1(C(=O)NC2CCC(C(=O)O)CC2)CCCC1)C(=O)Oc1ccc2c(c1)CCC2", "note": "(stereo not given in full)", "Potency": "inactive"},
      {"smiles": "CCCCCCC#CC(=O)OC", "Potency": "inactive"},
      {"smiles": "Clc1cc(Cl)c(Cl)nc1Cl", "Potency": "inactive"},
      {"smiles": "COCCOCC(OC)OC", "Potency": "inactive"},
      {"smiles": "NC(CCC(=O)O)C(=O)O", "note": "(stereo not given)", "Potency": "inactive"},
      {"smiles": "CC(C)C[C@@H](N)C(=O)O", "activity change, negative = cytotoxicity": "7.72% [at 15.8 µM]"},
      {"smiles": "CC(=O)c1ccc2ccccc2c1", "Potency": "inactive"},
      {"smiles": "Cc1ccnc(NS(=O)(=O)c2ccc(N)cc2)n1", "Potency": "inactive"},
      {"smiles": "O=[N+]([O-])c1ccc(/C=N\\O)o1", "Potency": "inactive"},
      {"smiles": "CCOC(=O)COC(=O)c1ccccc1C(=O)OCC", "Potency": "inactive"},
      {"smiles": "C[C@@H]1CCC[C@H](C)N1", "Potency": "inactive"},
      {"smiles": "CN(C)CCCCCCN(C)C", "Potency": "inactive"},
      {"smiles": "CN1CCC(=C2c3ccccc3CCc3cccnc32)CC1", "Potency": "inactive"},
      {"smiles": "CC(COc1ccccc1)NN", "note": "(stereo not given)", "Potency": "inactive"},
      {"smiles": "C1CCC2(CCCCO2)OC1", "Potency": "inactive"},
      {"smiles": "CCCc1nn(C)c2c(=O)[nH]c(-c3cc(S(=O)(=O)N4CCN(C)CC4)ccc3OCC)nc12", "Potency": "inactive"}
    ]}
  ]
}
